The test in a line: yeast cytosolic pH changes via V-ATPase – S. cerevisiae, pHLuorin, powder set 4, dose response (AID 652071).

Calls of active or inactive are those of the source. The rule behind the calls is not given here.

Turning to `CC(=O)N1CCN(c2ccccc2NC(=O)c2cccc(CN(C)C)c2)CC1`, the call was inactive.
As for `CN1CCN(c2ccccc2NC(=O)c2cccc(C#N)c2)CC1`, the entry is “inactive”; as for `CN(C)Cc1ccc(C(=O)Nc2ccccc2N2CCCCC2)o1`, “inactive”.
As for `CN1CCN(c2ccccc2NC(=O)c2cc(C#N)ccn2)CC1`, the entry is “inactive”; as for `CN1CCN(c2ccccc2NC(=O)c2cnc(N)o2)CC1`, “inactive”; as for `CC(=O)N1CCN(c2ccccc2NC(=O)c2cncc(N)n2)CC1`, “inactive”.
As for `CC(=O)N1CCN(c2ccccc2NC(=O)c2ccc(C(F)(F)F)o2)CC1`, the entry is “inactive”; as for `CN(C)Cc1cccc(C(=O)Nc2ccccc2N2CCN(C)CC2)c1`, “inactive”.
As to `CC(=O)N1CCN(c2ccccc2NC(=O)c2cc(C(F)(F)F)ccn2)CC1`, the compound was classed as inactive.
Consider `CC(=O)N1CCN(c2ccccc2NC(=O)c2cccc(C(F)(F)F)c2)CC1`, for which the compound was classed as inactive.
Next, `Nc1cncc(C(=O)Nc2ccccc2N2CCCCC2)n1`: “inactive”.
As for `CN1CCN(c2ccccc2NC(=O)c2occc2-c2ccccc2)CC1`, the call was inactive.
For the compound `O=C(Nc1ccccc1N1CCCCC1)c1cncc(Cl)n1`, the compound was called inactive.
For `CN1CCN(c2ccccc2NC(=O)c2cccc(C(F)(F)F)n2)CC1`, the compound was classed as inactive.
Next, `COCc1ccc(C(=O)Nc2ccccc2N2CCCCC2)o1`: “inactive”; `CS(=O)(=O)Cc1cccc(C(=O)Nc2ccccc2N2CCCCC2)c1`: “inactive”.
